# ssDAF12 agonist: S. stercoralis DAF-12 activation, primary screen; actives 1% (n = 370,000); AID 652126; activation, % at 6.8 µM; HEK293 ssDAF-12/GRIP1 lit1-tk-luc reporter, luminescence; % of 3 µM dafachronic acid response;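 active = activation above the mean over all tested compounds plus 3 SD, cut at about 0.9% in these data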;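 also: 0% = DMSO-only wells and 100% = 3 µM delta7-dafachronic acid wells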
# DAX1 inh-1: inhibits human nuclear receptor DAX1. P51843. HEK293 Gal4-DAX1 luciferase reporter, luminescence. inhibition, % at 6.75 µM. actives 0.99% (n = 340,000). AID 504766;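 active = inhibition above the mean over all tested compounds plus 3 SD, cut at about 4.2% in these data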;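 also: 0% = DAX1-transfected cells with DMSO and 100% = empty-vector control cells with DMSO; inhibition shows as a rise in luminescence from relieved DAX1 repression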
# Target sequence (P51843 207-470 limits assumed): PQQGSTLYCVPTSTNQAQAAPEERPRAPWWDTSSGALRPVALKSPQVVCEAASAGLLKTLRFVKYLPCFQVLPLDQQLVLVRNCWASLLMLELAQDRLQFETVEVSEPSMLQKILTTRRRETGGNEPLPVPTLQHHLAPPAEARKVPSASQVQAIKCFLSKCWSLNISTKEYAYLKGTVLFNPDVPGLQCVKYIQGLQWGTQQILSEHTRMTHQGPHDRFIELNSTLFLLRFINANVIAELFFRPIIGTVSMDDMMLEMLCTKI
# hgDAF-12 ag: agonists of H. glycines DAF-12 nuclear receptor. actives 1.8% (n = 370,000). HEK293 GAL4-hgDAF12 UAS-luciferase reporter, agonist luminescence; normalized to butyrate control. activation, % at 6.8 µM;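 active = activation above a cutoff set at the mean of all screened compounds plus 3 SD, cut at about 10% in these data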;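 also: 0% = DMSO wells and 100% = sodium butyrate wells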
# hcDAF12 agonist: activates DAF-12 receptor from parasite H. contortus; HEK293 hcDAF-12 lit1-tk-luc reporter, luminescence; 0% DMSO, 100% Δ7-dafachronic acid; activation, % at 6.8 µM; actives 1.4% (n = 370,000);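 active = activation above the mean of all tested compounds plus 3 SD, cut at about 5.5% in these data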;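 also: 100% = response to 3 µM Δ7-dafachronic acid high control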
# DAX1 inh-2: blocks DAX1 repression of SF-1 activated StAR promoter; HEK293T StAR-luciferase reporter, SF-1/DAX-1 repression relief; inhibition, % at 6.8 µM; actives 1.1% (n = 370,000); AID 652010;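 active = inhibition above the mean over all tested compounds plus 3 SD, cut at about 3.6% in these data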;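 also: 0% = DAX-1 cells with DMSO and 100% = cells lacking DAX-1 with DMSO; higher inhibition means more luminescence from relief of DAX-1 repression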
# The depositor's hits bear a star; · = no result shown. Most compounds without a hit are left out; they make up all but 4.1% or so of the library.
SMILES,ssDAF12 agonist,DAX1 inh-1,hgDAF-12 ag,hcDAF12 agonist,DAX1 inh-2
Cc1cc(NC(=O)c2cc(-c3ccc(C)s3)nc3ccccc23)no1,1.7*,1,3,1,-1
Cc1cc(Cl)ccc1NC(=S)NCc1ccccc1,-1,0,0,-1,0
CCCCCCCCN1C(=O)[C@@H](CC(=O)NCCCOC)C[C@@]2(C(=O)OC)C1=C[C@H](C(C)C)O[C@@H]2C1CC1,-1,·,-1,-2,-1
O=C(COc1ccc(S(=O)(=O)NCc2ccccc2)cc1Cl)NCc1ccccn1,-2,-2,-2,-2,0
CCCn1nc(NC(C)=O)c2cc3cccc(C)c3nc21,-1,0,-2,-2,0
COc1ccc(CC(=O)Nc2ccc(-c3nc4cc(C)ccc4o3)c(O)c2)cc1OC,-1,0,3,1,1
COc1ccccc1-c1noc(-c2cc(OC)c(OC)c(OC)c2)n1,-1,1,-1,-2,0
CC(=O)NCCC(=O)Nc1nc2c(ccc3ccccc32)s1,-1,1,1,1,0
C=CCOc1cccc(C2C(C(=O)c3ccco3)=C(O)C(=O)N2CCN(CC)CC)c1 (stereo unspecified),-1,4.7*,4,-1,0
O=C(NN=Cc1c[nH]c2ccccc12)NN=Cc1c[nH]c2ccccc12,1,-1,-2,2,0
Cc1cc(C)n(-c2cc(C(C)(C)C)nc3c(-c4ccccc4)cnn23)n1,0,5.2*,11*,3,3
Cc1nc2c(-c3ccc(F)cc3)cnn2c2c1CCC2,0,0,1,5.7*,1
Nc1cccc(N=[N+]([O-])c2cccc(N)c2)c1,0,0,11*,0,1
C[C@H]1[C@@H](OC(=O)NCc2ccc(Cl)c(Cl)c2)CC[C@@]23CCCN2C(=O)CCC[C@@H]13,-2,·,-3,-3,·
O=C(c1cc2ccccc2[nH]1)N1O[C@@H]2C=C[C@H]1C2,0,2,7,6.2*,2
Cc1ccc(CNC(=O)CCc2ccc(S(=O)(=O)NC3CCCCC3)cc2)cc1,-2,0,-3,5.8*,0
CSc1ccc(CN2C(=O)NC3(CCCCC3)C2=O)cc1,-1,6.8*,-2,-2,0
COc1ccc(Cn2cc(CN3[C@H](CC(C)C)COc4cc(Br)ccc4S3(=O)=O)nn2)cc1,-1,·,1,1,1
COc1ccc2[nH]c(=O)c(CNc3cccc(C)c3)cc2c1,1.2*,1,10,5.7*,1
O=C(NN=C1CCCC1)c1ccccc1O,0,3,11*,0,0
C[C@H]1[C@@H](OC(=O)Nc2ccccc2C(F)(F)F)CC[C@@]23CCCN2C(=O)CCC[C@@H]13,-2,·,1,0,·
Clc1ccc(N/N=C/c2cccnc2)cc1,-1,-1,4,6.0*,0
O=C(Nc1ccccc1C(F)(F)F)OC1CCC12CCC(c1ccccc1)CC2 (stereo unspecified),-2,·,-1,0,0
CN(C)CCCN(C(=O)COc1ccc(Cl)cc1)c1nc2c(F)cccc2s1,-1,1,1,-1,0
CC(=O)Nc1ccc(S(=O)(=O)NCc2cccnc2)cc1,-2,0,0,6.0*,0
SMILES,ssDAF12 agonist,DAX1 inh-1,hgDAF-12 ag,hcDAF12 agonist,DAX1 inh-2
CC(C)(C)NC(=O)c1cc(-c2ccc3c(c2)OCO3)nc2ccccc12,0,0,4,5.9*,-1
O=C(CNC(=O)c1ccncc1)N/N=C/c1ccc(Br)cc1,-1,6.5*,-1,-2,0
COC[C@@H]1CCCN1c1ccc2c(c1)O[C@@H]1CCN(C1)S2(=O)=O,0,·,2,-1,0
CCCc1cc(=O)oc2cc(OCC(=O)N3CCC(C(N)=O)CC3)ccc12,-1,6.3*,0,0,-1
CCSc1nnc(NC(=O)c2ccc3nc[nH]c3c2)s1,-1,2,13*,2,1
Cc1ccc(-c2nc(C)c(C(=O)O)s2)cc1,0,-1,11*,3,3
OC(c1ccccc1)c1nc(-c2ccc3c(c2)OCO3)cs1 (stereo unspecified),-1,·,13*,1,2
Cc1occc1-c1nnc(SCC(=O)Nc2ccccn2)o1,-1,1,6,2,3.7*
O=C(N/N=C/c1cc2c(cc1Br)OCO2)c1c[nH]c2ccccc12,0,5.4*,10*,4,1
COC(=O)[C@H](C(C)C)N(CCc1cn(CC2CCCCC2)nn1)S(=O)(=O)c1ccc(F)cc1Br,-2,·,0,-3,-1
O=C1NC(=NCc2ccccc2)S/C1=C/c1ccc(O)cc1,-2,-2,1,-2,-1
COc1ccc(/C=C2\CC3(OC(=O)C4CCCC4)CCCN2C3)cc1 (stereo unspecified),-1,·,-1,1,0
COc1ccc(-c2ccc(S(=O)(=O)N3CCCC3)cc2)cc1,-1,5.2*,-1,-2,-1
NC(=O)C1CCCN(Cc2ccc3ccccc3c2)C1 (stereo unspecified),-1,5.1*,-2,-1,-1
C=CCNCc1ccc(OC)cc1OC,-1,·,-2,-1,0
Cc1ccccc1CN1[C@@H](C)[C@H](c2ccccc2)Oc2cccc(N3CCCC(C)C3)c2S1(=O)=O (stereo partly specified),-1,·,2,0,1
COc1ccccc1NC(=O)c1ccc2nc(C)sc2c1,-1,1,4,0,0
CCCCn1c(N)c(N(CC(C)C)C(=O)CSc2ccccc2C)c(=O)[nH]c1=O,-1,-1,1,-2,1
CCN1C(Nc2ccccc2)=NC[C@@H]1CC(C)C,-1,2,0,-1,0
COc1ccccc1CNC(=O)CSc1ccccc1,-1,1,11*,2,3
CCOc1ccc(CCNC(=O)CSCC(=O)Nc2cccc(C)c2)cc1OCC,-1,0,-2,-1,-1
COc1ccc(-c2cc(-c3nnc(SCC(=O)Nc4ccc(OCc5ccccc5)cc4)n3N)[nH]n2)cc1,-1,·,2,1,-3
CC1=NN(c2nc(-c3ccc(C)cc3)cs2)C(=O)C1N=Nc1cccc(O)c1 (stereo unspecified),-1,-1,-3,-1,0
Cc1c(C(=O)O)cnc2cc(-c3ccc(Cl)cc3)nn12,1.1*,1,5,2,0
O=C(CSCC(=O)N1CCCCC1)Nc1nc(-c2ccc(Cl)s2)cs1,-1,0,7,5,-1
Cc1cccc(CCN2C(Nc3ccccc3)=NC[C@@H]2CC(C)C)c1,-1,6.7*,0,0,0
O=C(Nc1ccc2c(c1)CCC2)C1CCCN(c2ncccn2)C1 (stereo unspecified),-1,1,11*,2,2

# Source: PubChem
